# Results published in the supplement of paper PMC11732987, “Enantioselective OTUD7B fragment discovery through chemoproteomics screening and high-throughput optimisation” (Communications Chemistry, 2025).
# Values without a mark were called inactive.
# Tests used:
# Assay in all cases: log2 ratio of Biotin-Ahx-Ub-VS probe labelling (fragment/DMSO); higher = less target engagement (more negative = stronger competition), active = hit call of the paper (q ≤ 0.05, log2 ratio ≤ -1)
# Details in all cases: compound concentration: 200 uM; treatment time: 3 h
# ALG13 = molecular target: T1, ALG13 (UniProt Q9NP73)
# T1 sequence (whole entry): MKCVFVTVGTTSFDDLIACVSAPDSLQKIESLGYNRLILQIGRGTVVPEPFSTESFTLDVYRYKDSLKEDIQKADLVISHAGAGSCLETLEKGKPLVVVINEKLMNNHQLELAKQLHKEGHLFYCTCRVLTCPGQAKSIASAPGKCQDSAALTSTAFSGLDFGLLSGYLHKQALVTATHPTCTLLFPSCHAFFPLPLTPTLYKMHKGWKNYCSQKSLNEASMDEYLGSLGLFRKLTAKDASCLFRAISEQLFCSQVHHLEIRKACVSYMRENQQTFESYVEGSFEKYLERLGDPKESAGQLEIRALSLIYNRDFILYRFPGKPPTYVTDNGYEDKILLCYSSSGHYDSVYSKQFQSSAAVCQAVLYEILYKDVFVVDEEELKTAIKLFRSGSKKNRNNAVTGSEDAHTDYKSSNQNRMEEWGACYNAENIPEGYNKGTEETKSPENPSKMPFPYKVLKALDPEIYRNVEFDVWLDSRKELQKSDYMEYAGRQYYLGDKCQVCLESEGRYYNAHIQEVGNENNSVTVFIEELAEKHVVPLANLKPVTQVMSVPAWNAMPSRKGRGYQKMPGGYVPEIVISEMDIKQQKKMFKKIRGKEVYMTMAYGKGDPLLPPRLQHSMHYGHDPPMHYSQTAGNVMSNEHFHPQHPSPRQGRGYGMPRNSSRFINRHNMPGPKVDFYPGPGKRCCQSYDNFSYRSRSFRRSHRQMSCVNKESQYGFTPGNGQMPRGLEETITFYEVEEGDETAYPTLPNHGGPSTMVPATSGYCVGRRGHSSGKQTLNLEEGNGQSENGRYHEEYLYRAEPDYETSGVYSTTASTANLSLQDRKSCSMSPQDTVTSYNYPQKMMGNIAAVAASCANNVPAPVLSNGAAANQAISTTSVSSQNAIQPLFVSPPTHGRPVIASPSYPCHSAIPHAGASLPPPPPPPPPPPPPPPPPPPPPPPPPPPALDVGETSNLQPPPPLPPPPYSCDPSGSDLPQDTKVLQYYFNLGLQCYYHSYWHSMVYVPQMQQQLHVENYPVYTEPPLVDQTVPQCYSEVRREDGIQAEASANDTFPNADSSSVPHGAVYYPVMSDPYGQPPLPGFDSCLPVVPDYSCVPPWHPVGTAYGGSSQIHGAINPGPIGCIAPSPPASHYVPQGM
# Method in brief: (§1)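 In triplicate, 495 µg of HEK293T lysate per sample was incubated with fragment at 200 µM or vehicle for 3 h. Biotin-Ahx-Ub-VS was then added to 0.5 µM final for 1 h, and labelled DUBs were captured with NeutrAvidin, digested with LysC and trypsin, and measured by diaPASEF LC-MS/MS. Data are average log2 fragment/vehicle ratios by unpaired t-test from global-median-normalised Spectronaut label-free quantities, restricted to proteins with ≥2 unique peptides.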
# ATXN3 = ATXN3 (UniProt P54252)
# Chain of ATXN3 (P54252 whole entry): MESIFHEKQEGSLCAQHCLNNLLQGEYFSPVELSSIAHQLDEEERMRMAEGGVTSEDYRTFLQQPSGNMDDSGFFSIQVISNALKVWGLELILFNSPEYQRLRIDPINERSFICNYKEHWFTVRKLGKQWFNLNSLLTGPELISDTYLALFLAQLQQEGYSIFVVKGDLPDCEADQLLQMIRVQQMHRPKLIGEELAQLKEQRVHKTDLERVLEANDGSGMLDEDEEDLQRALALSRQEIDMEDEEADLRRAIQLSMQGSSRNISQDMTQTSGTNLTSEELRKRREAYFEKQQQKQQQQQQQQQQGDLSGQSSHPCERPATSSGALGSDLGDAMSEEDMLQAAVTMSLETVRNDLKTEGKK
# Method in brief: as §1
# BAP1 = molecular target: T2, BAP1 (UniProt Q92560)
# T2 sequence (whole entry): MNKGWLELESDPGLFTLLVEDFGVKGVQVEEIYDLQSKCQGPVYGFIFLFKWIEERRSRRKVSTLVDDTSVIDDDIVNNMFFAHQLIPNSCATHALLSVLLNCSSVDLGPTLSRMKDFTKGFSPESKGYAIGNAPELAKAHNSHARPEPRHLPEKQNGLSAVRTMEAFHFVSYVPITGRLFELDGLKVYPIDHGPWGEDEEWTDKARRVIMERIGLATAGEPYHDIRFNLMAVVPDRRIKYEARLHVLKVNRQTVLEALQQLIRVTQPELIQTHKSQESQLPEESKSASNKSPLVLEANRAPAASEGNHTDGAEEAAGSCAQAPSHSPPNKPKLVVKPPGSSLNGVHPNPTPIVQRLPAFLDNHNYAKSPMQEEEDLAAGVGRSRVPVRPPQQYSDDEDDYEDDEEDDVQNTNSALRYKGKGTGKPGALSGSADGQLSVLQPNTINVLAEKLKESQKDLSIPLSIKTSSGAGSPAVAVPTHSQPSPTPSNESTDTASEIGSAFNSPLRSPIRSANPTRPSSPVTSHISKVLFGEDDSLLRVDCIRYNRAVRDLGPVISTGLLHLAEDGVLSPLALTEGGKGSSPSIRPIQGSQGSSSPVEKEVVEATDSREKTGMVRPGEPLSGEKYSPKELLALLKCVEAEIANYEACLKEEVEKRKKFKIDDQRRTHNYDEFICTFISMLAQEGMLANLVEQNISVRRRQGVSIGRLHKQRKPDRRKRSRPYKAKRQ
# Method in brief: as §1
# EIF3F = EIF3F (UniProt O00303)
# Chain of EIF3F (O00303 whole entry): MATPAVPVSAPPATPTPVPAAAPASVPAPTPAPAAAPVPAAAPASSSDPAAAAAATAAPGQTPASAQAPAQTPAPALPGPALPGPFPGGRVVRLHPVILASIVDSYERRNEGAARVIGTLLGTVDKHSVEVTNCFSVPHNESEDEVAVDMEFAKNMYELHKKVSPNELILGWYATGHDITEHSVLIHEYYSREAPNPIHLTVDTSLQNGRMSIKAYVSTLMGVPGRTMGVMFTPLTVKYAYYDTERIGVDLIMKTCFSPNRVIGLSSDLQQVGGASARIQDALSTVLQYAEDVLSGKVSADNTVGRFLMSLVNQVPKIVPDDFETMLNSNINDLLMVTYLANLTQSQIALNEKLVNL
# Method in brief: as §1
# EIF3H = EIF3H (UniProt O15372)
# Chain of EIF3H (O15372 whole entry): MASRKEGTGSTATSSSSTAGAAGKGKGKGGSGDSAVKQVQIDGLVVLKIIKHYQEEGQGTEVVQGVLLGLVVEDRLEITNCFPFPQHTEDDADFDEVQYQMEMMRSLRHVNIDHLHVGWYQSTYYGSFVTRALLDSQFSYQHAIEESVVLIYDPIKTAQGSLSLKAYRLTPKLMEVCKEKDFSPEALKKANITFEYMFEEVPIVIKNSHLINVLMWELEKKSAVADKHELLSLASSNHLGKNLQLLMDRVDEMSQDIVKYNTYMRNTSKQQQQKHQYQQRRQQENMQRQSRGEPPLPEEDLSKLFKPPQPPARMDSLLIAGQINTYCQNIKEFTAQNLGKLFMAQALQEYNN
# Method in brief: as §1
# FAM105A = molecular target: T3, FAM105A (UniProt Q9NUU6)
# T3 sequence (whole entry): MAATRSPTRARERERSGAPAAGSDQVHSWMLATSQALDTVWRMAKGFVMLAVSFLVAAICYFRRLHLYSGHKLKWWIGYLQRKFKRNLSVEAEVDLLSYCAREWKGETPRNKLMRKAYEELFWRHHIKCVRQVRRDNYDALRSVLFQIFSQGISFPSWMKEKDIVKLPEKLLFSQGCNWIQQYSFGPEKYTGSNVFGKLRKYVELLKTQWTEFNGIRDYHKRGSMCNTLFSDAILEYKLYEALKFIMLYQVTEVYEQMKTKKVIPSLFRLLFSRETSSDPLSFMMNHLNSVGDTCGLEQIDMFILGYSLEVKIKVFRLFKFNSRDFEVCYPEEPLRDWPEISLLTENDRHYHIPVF
# Method in brief: as §1
# OTUB1 = OTUB1 (UniProt Q96FW1)
# Chain of OTUB1 (Q96FW1 whole entry): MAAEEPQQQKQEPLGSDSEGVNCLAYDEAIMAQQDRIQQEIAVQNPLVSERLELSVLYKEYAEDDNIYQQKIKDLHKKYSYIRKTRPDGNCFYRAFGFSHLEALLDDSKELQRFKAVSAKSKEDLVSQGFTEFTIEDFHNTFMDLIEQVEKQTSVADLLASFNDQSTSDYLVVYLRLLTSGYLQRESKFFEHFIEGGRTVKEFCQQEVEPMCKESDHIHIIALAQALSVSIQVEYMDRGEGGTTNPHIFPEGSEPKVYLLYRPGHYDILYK
# Method in brief: as §1
# OTUD4 = molecular target: T4, OTUD4 (UniProt Q01804)
# T4 sequence (whole entry): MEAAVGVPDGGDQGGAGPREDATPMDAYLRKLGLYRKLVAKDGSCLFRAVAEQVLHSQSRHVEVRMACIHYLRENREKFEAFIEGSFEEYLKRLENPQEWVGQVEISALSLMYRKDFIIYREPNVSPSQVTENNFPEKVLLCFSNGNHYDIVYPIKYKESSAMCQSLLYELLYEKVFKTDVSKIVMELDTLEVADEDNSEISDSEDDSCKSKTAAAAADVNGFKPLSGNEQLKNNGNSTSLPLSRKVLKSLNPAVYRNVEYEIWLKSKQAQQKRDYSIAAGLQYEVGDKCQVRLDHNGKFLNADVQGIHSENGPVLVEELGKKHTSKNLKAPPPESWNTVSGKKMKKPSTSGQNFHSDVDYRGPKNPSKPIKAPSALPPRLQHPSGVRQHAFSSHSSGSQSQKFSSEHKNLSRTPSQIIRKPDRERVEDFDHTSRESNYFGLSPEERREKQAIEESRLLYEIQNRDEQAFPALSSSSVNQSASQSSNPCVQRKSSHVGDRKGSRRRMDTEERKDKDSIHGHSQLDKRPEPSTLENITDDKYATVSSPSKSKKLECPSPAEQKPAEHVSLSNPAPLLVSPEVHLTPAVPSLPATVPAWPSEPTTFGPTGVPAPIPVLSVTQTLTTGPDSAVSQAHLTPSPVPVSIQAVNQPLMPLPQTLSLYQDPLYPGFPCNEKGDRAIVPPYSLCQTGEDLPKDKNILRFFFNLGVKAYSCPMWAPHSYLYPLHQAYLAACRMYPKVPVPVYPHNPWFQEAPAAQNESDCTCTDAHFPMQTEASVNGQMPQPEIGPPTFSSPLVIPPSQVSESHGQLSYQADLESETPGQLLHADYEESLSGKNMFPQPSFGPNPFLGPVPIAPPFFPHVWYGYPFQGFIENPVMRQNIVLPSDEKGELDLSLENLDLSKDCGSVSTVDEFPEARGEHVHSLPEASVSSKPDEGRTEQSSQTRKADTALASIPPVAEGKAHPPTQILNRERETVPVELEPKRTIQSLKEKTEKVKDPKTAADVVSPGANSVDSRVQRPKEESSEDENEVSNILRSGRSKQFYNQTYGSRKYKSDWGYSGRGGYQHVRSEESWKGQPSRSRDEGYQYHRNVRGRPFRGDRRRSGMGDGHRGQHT
# Method in brief: as §1
# OTUD5 = molecular target: T5, OTUD5 (UniProt Q96G74)
# T5 sequence (whole entry): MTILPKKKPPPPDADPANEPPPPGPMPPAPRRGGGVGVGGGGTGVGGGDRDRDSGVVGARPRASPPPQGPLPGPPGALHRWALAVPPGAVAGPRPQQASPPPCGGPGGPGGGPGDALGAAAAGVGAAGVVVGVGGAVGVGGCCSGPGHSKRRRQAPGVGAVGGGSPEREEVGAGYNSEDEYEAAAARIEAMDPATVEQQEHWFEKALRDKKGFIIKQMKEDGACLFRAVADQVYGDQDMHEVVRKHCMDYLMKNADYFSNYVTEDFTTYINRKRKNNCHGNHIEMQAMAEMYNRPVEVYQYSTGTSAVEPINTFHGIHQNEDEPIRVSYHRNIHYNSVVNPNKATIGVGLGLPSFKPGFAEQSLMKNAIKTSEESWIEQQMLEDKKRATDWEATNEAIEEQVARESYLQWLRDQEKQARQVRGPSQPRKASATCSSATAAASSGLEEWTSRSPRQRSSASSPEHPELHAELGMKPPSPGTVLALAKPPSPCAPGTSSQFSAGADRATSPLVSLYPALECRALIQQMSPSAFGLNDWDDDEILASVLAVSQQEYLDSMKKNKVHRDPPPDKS
# Method in brief: as §1
smiles,measurement,setting,value
O=C(CCl)N1CCCC1c1ccsc1 (centres undefined),log2 ratio of Biotin-Ahx-Ub-VS probe labelling,ALG13,-0.0335
same,log2 ratio of Biotin-Ahx-Ub-VS probe labelling,ATXN3,-1.15 (active)
same,log2 ratio of Biotin-Ahx-Ub-VS probe labelling,BAP1,-3.75 (active)
same,log2 ratio of Biotin-Ahx-Ub-VS probe labelling,EIF3F,0.0507
same,log2 ratio of Biotin-Ahx-Ub-VS probe labelling,EIF3H,0.2
same,log2 ratio of Biotin-Ahx-Ub-VS probe labelling,FAM105A,0.313
same,log2 ratio of Biotin-Ahx-Ub-VS probe labelling,OTUB1,-0.142
same,log2 ratio of Biotin-Ahx-Ub-VS probe labelling,OTUD4,-0.382
same,log2 ratio of Biotin-Ahx-Ub-VS probe labelling,OTUD5,-0.65
